These results are taken from ChEMBL document CHEMBL1961873, “Compounds: GSK PKIS; Assays: Nanosyn kinase panel” (2012).

Sequence of Ribosomal protein S6 kinase alpha-1 (Homo sapiens) (Q15418 whole entry): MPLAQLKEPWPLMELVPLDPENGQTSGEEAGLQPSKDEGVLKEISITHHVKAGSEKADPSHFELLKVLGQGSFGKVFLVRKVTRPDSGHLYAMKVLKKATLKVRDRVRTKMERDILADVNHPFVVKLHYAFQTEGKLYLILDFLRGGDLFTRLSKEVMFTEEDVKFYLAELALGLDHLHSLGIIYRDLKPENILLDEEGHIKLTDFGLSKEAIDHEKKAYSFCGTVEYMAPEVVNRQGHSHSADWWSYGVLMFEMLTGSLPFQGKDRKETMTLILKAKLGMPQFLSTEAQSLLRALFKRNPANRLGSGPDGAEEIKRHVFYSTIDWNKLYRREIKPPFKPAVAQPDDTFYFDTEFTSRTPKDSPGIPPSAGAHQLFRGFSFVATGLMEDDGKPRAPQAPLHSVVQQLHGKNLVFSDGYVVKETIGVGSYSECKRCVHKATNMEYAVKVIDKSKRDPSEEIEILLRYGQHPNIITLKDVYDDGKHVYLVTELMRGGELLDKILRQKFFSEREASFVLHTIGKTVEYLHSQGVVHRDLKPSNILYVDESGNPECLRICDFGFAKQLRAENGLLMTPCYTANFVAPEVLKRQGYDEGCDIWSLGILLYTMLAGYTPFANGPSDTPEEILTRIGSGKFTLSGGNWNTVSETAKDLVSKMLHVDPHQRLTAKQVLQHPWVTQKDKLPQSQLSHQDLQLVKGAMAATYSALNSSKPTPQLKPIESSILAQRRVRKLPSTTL

One assay concerns the target Ribosomal protein S6 kinase alpha-1 (Homo sapiens) (UniProt Q15418). The settings on record: at 1 µM.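 Also: mean inhibition of RSK1, reported in the GSK PKIS screen.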
As to `Cc1cccc2c1NC(=O)/C2=N\Nc1ccc(S(N)(=O)=O)cc1`, the inhibition (usually the relative decrease from the control value, in per cent) was found to be 1.6%.
Same read-out and setting: then `Clc1ccc(-c2nn3ncccc3c2-c2ccnc(Nc3ccccc3)n2)cc1`, with 2.48%; and `COc1ccc(-c2cc(-c3c[nH]nc3-c3ccccn3)ccn2)cc1`, with 6.34%.
The same measure, in the same setting: the result for `NS(=O)(=O)c1ccc(Nc2ncc(-c3ccccc3)o2)cc1` reads 6.42%; that for `c1ccc(-c2nc3n(c2-c2ccc4c(c2)OCO4)CCC3)nc1`, 5.39%.
On the same count and under the same terms, the result for `N#Cc1c(NC(=O)c2ccc(F)cc2)sc2c1CCCC2` reads 2.35%; that for `CC(C)COC(=O)c1ccc2c(c1)/C(=C/Nc1ccc(S(N)(=O)=O)cc1)C(=O)N2`, 32.4%.
Consider `Cc1ccc2c(-c3ccnc(Nc4ccccc4)n3)c(-c3ccc(F)cc3)nn2n1`, for which the inhibition stood at 4.63%.
Same read-out and setting: the result for `CS(=O)(=O)CCNCc1ccc(-c2ccc3ncnc(Nc4ccc(OCc5ccccc5)c(C(F)(F)F)c4)c3c2)o1` reads 1.86%; that for `O=C(O[C@H]1CN[C@H](C#Cc2cc3ncnc(Nc4ccc(Cc5ccccc5)cc4)c3s2)C1)N1CCOCC1`, 1.3%.
Take `COc1ccc2[nH]c3c4[nH]c5ccc(OC)cc5c4c4c(c3c2c1)C(=O)NC4=O`: the inhibition is 82%.
Same read-out and setting: then `COc1ccc2c(-c3ccnc(Nc4cccc(OC(F)(F)F)c4)n3)cnn2n1`, with 3.67%; and `CN1CCC(n2cnc(-c3ccc(F)cc3)c2-c2ccnc(N)n2)CC1`, with 4.9%; and `CN(C)CCOc1ccc(-c2nc(-c3ccncc3)c(-c3ccc4c(c3)CC/C4=N\O)[nH]2)cc1`, with 5.08%.
Same read-out and setting: then `COc1cc(N2CCN(C(C)C)CC2)ccc1Nc1nc(Nc2ccc(F)cc2C(N)=O)c2cc[nH]c2n1`, with 65.3%; and `CNC(=O)c1cncc(/C=C/c2ccccc2Cl)c1`, with 2.91%.
The same measure, in the same setting: then `[O-][S+]1CCN(Cc2ccc(-c3ccc4ncnc(Nc5ccc(OCc6cccc(F)c6)c(Cl)c5)c4c3)o2)CC1`, with 3.99%.
In the case of `COc1ccc(-c2nn3ncccc3c2-c2ccnc(Nc3ccc4c(c3)OCCO4)n2)cc1`, the inhibition is -1.03%.
Turning to `FC(F)(F)c1cccc(-c2nn3ncccc3c2-c2ccnc(Nc3ccc4c(c3)OCCO4)n2)c1`, the inhibition came out at 5.1%.
Still for that read-out and setting: then `CNC(=O)c1cc(-c2ccc(F)cc2)cc(-c2ccc(S(=O)(=O)N3CCCC3)cc2)c1N`, with 1.77%; and `CNC(=O)c1cccc(C#Cc2cncnc2Nc2ccc(OCc3cccc(F)c3)c(Cl)c2)c1`, with 1.83%; and `CCOc1ccc2c(-c3ccnc(Nc4cccc(C(F)(F)F)c4)n3)cnn2n1`, with 0.51%.
Still for that read-out and setting: the result for `CC(C)(CO)CNC(=O)c1ccc2c(c1)/C(=N/Nc1ccc(S(N)(=O)=O)cc1)C(=O)N2` reads 3.49%; that for `Cc1ccc(O)cc1Nc1ccnc2cc(-c3ccccn3)ccc12`, 0.51%.
Regarding `COC(=O)c1sc(-n2cnc3cc(OC)c(OC)cc32)cc1OCc1ccccc1C(F)(F)F`, the inhibition is 1.38%.
The same measure, in the same setting: then `CC(=O)Nc1cccc(C#Cc2cncnc2Nc2ccc(OCc3cccc(F)c3)c(Cl)c2)c1`, with -1.94%; and `Fc1cccc(COc2ccc(Nc3ncnc4sc(-c5ccco5)cc34)cc2Cl)c1`, with 2.91%.
For the molecule `COc1cc2ncn(-c3cc(OCc4ccccc4C(F)(F)F)c(C(=O)N(C)C)s3)c2cc1OC`, the inhibition stood at 0.84%.
Still for that read-out and setting: then `COc1cc2c(cc1Nc1nc(Nc3ccsc3C(N)=O)c3cc[nH]c3n1)N(C(=O)CN(C)C)CCC2(C)C`, with 66%.
Same read-out and setting: then `Nc1ncc(-c2cccc(S(N)(=O)=O)c2)c2scc(-c3ccc(F)c(Cl)c3)c12`, with 6.15%; and `O=C(Nc1n[nH]c2cc(-c3ccc(F)cc3)ccc12)C1CC1`, with 9.5%.
Same read-out and setting: the result for `Cc1cccc(Nc2ncc(-c3ccccc3)o2)c1` reads 2.99%.
For the molecule `CCCN(CCS(C)(=O)=O)Cc1ccc(-c2ccc3ncnc(Nc4ccc(OCc5cccc(F)c5)c(Cl)c4)c3c2)o1`, the inhibition was determined as 0.68%.
Same read-out and setting: the result for `N#Cc1c(NC(=O)CN2CCOCC2)sc2c1CCCC2` reads 3.62%.

The target of the next assay is Ribosomal protein S6 kinase alpha-3 (Homo sapiens) (UniProt P51812). The settings on record: at 0.1 µM.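 Also: reported value is a mean inhibition figure.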
Sequence of Ribosomal protein S6 kinase alpha-3 (Homo sapiens) (P51812 whole entry): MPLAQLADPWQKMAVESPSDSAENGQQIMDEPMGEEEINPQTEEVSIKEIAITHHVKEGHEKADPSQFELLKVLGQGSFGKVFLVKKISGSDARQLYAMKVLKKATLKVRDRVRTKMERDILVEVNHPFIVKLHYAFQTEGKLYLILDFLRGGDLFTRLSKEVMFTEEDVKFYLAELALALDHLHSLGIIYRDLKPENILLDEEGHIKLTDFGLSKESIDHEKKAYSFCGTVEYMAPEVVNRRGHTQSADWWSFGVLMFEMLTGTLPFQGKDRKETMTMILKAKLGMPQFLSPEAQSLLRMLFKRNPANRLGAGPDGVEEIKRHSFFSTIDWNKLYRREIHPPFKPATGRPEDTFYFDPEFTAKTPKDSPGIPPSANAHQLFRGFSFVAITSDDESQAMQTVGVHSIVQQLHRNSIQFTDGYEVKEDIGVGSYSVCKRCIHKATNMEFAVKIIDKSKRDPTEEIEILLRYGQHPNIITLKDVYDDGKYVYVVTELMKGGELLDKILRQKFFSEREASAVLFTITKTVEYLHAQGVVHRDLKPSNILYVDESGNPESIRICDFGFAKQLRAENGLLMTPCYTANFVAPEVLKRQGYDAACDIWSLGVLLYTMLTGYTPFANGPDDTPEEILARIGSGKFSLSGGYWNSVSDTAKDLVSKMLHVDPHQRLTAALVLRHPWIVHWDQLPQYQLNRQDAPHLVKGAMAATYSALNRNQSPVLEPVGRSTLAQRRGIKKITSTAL
As for `Cc1cccc2c1NC(=O)/C2=N\Nc1ccc(S(N)(=O)=O)cc1`, the inhibition worked out at 0.33%.
Still for that read-out and setting: the result for `Clc1ccc(-c2nn3ncccc3c2-c2ccnc(Nc3ccccc3)n2)cc1` reads 0.47%; that for `COc1ccc(-c2cc(-c3c[nH]nc3-c3ccccn3)ccn2)cc1`, 1.84%; that for `NS(=O)(=O)c1ccc(Nc2ncc(-c3ccccc3)o2)cc1`, 1.17%.
Still for that read-out and setting: the result for `c1ccc(-c2nc3n(c2-c2ccc4c(c2)OCO4)CCC3)nc1` reads 4.41%.
On the same count and under the same terms, the result for `N#Cc1c(NC(=O)c2ccc(F)cc2)sc2c1CCCC2` reads 0.9%; that for `CC(C)COC(=O)c1ccc2c(c1)/C(=C/Nc1ccc(S(N)(=O)=O)cc1)C(=O)N2`, 7.27%.
For `Cc1ccc2c(-c3ccnc(Nc4ccccc4)n3)c(-c3ccc(F)cc3)nn2n1`, the inhibition was 0.24%.
Same read-out and setting: the result for `CS(=O)(=O)CCNCc1ccc(-c2ccc3ncnc(Nc4ccc(OCc5ccccc5)c(C(F)(F)F)c4)c3c2)o1` reads 1.54%; that for `O=C(O[C@H]1CN[C@H](C#Cc2cc3ncnc(Nc4ccc(Cc5ccccc5)cc4)c3s2)C1)N1CCOCC1`, 1.48%; that for `COc1ccc2[nH]c3c4[nH]c5ccc(OC)cc5c4c4c(c3c2c1)C(=O)NC4=O`, 44.9%.
Take `COc1ccc2c(-c3ccnc(Nc4cccc(OC(F)(F)F)c4)n3)cnn2n1`: the inhibition was determined as 1.3%.
Still for that read-out and setting: then `CN1CCC(n2cnc(-c3ccc(F)cc3)c2-c2ccnc(N)n2)CC1`, with -0.12%.
Same read-out and setting: then `CN(C)CCOc1ccc(-c2nc(-c3ccncc3)c(-c3ccc4c(c3)CC/C4=N\O)[nH]2)cc1`, with 1.07%; and `COc1cc(N2CCN(C(C)C)CC2)ccc1Nc1nc(Nc2ccc(F)cc2C(N)=O)c2cc[nH]c2n1`, with 15%; and `CNC(=O)c1cncc(/C=C/c2ccccc2Cl)c1`, with 1.15%.
Same read-out and setting: then `[O-][S+]1CCN(Cc2ccc(-c3ccc4ncnc(Nc5ccc(OCc6cccc(F)c6)c(Cl)c5)c4c3)o2)CC1`, with 0.59%.
On to `COc1ccc(-c2nn3ncccc3c2-c2ccnc(Nc3ccc4c(c3)OCCO4)n2)cc1`, for which the inhibition is 0.04%.
On the same count and under the same terms, then `FC(F)(F)c1cccc(-c2nn3ncccc3c2-c2ccnc(Nc3ccc4c(c3)OCCO4)n2)c1`, with -0.79%.
In the case of `CNC(=O)c1cc(-c2ccc(F)cc2)cc(-c2ccc(S(=O)(=O)N3CCCC3)cc2)c1N`, the inhibition was found to be 1.31%.
On to `CNC(=O)c1cccc(C#Cc2cncnc2Nc2ccc(OCc3cccc(F)c3)c(Cl)c2)c1`, for which the inhibition was -0.84%.
Same read-out and setting: then `CCOc1ccc2c(-c3ccnc(Nc4cccc(C(F)(F)F)c4)n3)cnn2n1`, with 1.29%; and `CC(C)(CO)CNC(=O)c1ccc2c(c1)/C(=N/Nc1ccc(S(N)(=O)=O)cc1)C(=O)N2`, with 0.73%; and `Cc1ccc(O)cc1Nc1ccnc2cc(-c3ccccn3)ccc12`, with 0.48%.
Still for that read-out and setting: the result for `COC(=O)c1sc(-n2cnc3cc(OC)c(OC)cc32)cc1OCc1ccccc1C(F)(F)F` reads 0.27%; that for `CC(=O)Nc1cccc(C#Cc2cncnc2Nc2ccc(OCc3cccc(F)c3)c(Cl)c2)c1`, 0.9%.
With `Fc1cccc(COc2ccc(Nc3ncnc4sc(-c5ccco5)cc34)cc2Cl)c1`, the inhibition came to 1.55%.
For the molecule `COc1cc2ncn(-c3cc(OCc4ccccc4C(F)(F)F)c(C(=O)N(C)C)s3)c2cc1OC`, the inhibition is -0.53%.
In the case of `COc1cc2c(cc1Nc1nc(Nc3ccsc3C(N)=O)c3cc[nH]c3n1)N(C(=O)CN(C)C)CCC2(C)C`, the inhibition turned out to be 17.2%.
Still for that read-out and setting: then `Nc1ncc(-c2cccc(S(N)(=O)=O)c2)c2scc(-c3ccc(F)c(Cl)c3)c12`, with 2.5%; and `O=C(Nc1n[nH]c2cc(-c3ccc(F)cc3)ccc12)C1CC1`, with 4.78%.
Turning to `Cc1cccc(Nc2ncc(-c3ccccc3)o2)c1`, the inhibition came to 0.91%.
Still for that read-out and setting: the result for `CCCN(CCS(C)(=O)=O)Cc1ccc(-c2ccc3ncnc(Nc4ccc(OCc5cccc(F)c5)c(Cl)c4)c3c2)o1` reads 0.4%.
The same measure, in the same setting: the result for `N#Cc1c(NC(=O)CN2CCOCC2)sc2c1CCCC2` reads 1.56%.
